Screening results from PubChem BioAssay.
Sampled rows, rich in hits. Any-hit rate of the full collection: about 2.5%.
NSD2 HMT inh: NSD2 histone methyltransferase inhibitors, primary screen, biochemical, AlphaScreen, single concentration, set 2 | Histone-lysine N-methyltransferase NSD2 (Homo sapiens), O96028 | NSD2 peptide methylation, 120 min | inhibition, % at 12.5 µM | actives 0.54% (n = 310,000) | AID 743445, 2014; in the data active = inhibition above about 50%
Casp6 inh: human caspase-6 inhibitors, primary screen, biochemical, VEID-R110 fluorescence, single point, set 2 | P55212 | AID 686996, 2013 | inhibition, % at 12.5 µM | purified caspase-6, Z-VEID-R110 cleavage fluorescence | actives 0.53% (n = 350,000);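 active = mean inhibition across replicates at least about 35%, with every replicate also reaching that limit, limit read from the data; inconclusive = only one of the two criteria met; inactive = neither criterion met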
Ecoli rRNA inh: reduced GFP signal of wild-type E. coli, primary screen, bacterial rRNA inhibitor project, GFP/RFP fluorescence, OD600, single point; E. coli WT GFP vs humanized-ribosome RFP mutants, 24 h; hits give low values; DMSO median 0, no signal -100; GFP signal change (wild-type ribosome), % (test concentration not listed); actives 1.6% (n = 350,000); AID 720706, 2013;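 active = significant combined selectivity score with lowered wild-type GFP, culture density cut under 30%, mutant RFP and density less affected; inactive = any of these conditions unmet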
RAD52 inh: RAD52 DNA annealing inhibitors, primary screen, biochemical, FRET, single point, set 2; actives 0.46% (n = 360,000); recombinant RAD52 DNA annealing, FRET fluorescence; AID 651710, 2012; DNA repair protein RAD52 homolog (Homo sapiens), P43351; inhibition, % at 18.7 µM;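 active = every replicate showing at least 50% inhibition; inconclusive = mean inhibition at least 50% but not in every replicate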
MLL AF4-AF9 inh: inhibitors of AF4 peptide binding to AF9, primary screen, biochemical, AlphaScreen, biotin-AF4 peptide, FLAG-AF9, single point; Protein AF-9 (Homo sapiens), P42568; inhibition, % at 10 µM; actives 0.47% (n = 350,000);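 active = every replicate reaching a set inhibition limit, whatever the replicate mean, cut at about 25% in these data; inconclusive = mean inhibition reaches that limit but some replicates miss it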
Target sequence (P42568 whole entry, looked up): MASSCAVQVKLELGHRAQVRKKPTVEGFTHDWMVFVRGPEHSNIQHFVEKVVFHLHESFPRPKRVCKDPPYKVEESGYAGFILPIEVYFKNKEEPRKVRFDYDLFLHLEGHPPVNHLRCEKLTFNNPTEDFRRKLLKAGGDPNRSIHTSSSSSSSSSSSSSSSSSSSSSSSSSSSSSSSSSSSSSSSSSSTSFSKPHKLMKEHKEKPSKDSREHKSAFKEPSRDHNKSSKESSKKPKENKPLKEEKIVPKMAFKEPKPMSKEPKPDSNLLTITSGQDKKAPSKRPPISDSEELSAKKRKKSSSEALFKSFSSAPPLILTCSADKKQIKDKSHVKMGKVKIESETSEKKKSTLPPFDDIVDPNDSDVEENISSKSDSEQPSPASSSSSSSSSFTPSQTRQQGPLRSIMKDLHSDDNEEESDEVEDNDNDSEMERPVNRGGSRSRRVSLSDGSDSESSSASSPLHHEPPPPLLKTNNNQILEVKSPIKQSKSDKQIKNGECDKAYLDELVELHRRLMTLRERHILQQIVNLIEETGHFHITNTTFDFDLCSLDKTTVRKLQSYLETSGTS
CASP1 counter: human caspase-1 inhibitors, dose response, selectivity assay for caspase-6 inhibitor project, biochemical, Z-YVAD-R110 fluorescence, cherry-pick, set 2; purified caspase-1, Z-YVAD-R110 cleavage fluorescence; 100 tested, under 10 active; activity change, negative = inhibition, % at 35 µM; shares compounds with Casp6 inh;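 active = compounds lowering fluorescence whose fitted half-maximal concentration is no more than twice their top tested dose; inconclusive = flat fit with 30 to 70% inhibition, or poor fit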
AlphaScreen art: AlphaScreen signal interference with preloaded methylated product, dose response, artefact control for NSD2 inhibitor project, biochemical, cherry-picked samples. shares compounds with NSD2 HMT inh. AlphaScreen artifact counterscreen, preloaded methylated H4 peptide. AC35, µM (doses to about 10 µM). actives 9.4% (n = 1,500). AID 1053174, 2014; call rule not given here
Numbers stand for hits; . = inactive; ? = inconclusive; / = no result shown.

SMILES	NSD2 HMT inh	Casp6 inh	Ecoli rRNA inh	RAD52 inh	MLL AF4-AF9 inh	CASP1 counter	AlphaScreen art
Cc1nn(-c2ccc(N3CCCCC3)nn2)c(C)c1CCC(=O)Nc1cccc(F)c1	.	.	.	.	.	/	/
O=C(OCc1nnc(-c2ccccc2)o1)c1ccc([N+](=O)[O-])s1	.	99	.	.	.	.	/
COCCN(C(=O)COC(=O)c1cc2c(s1)CCC2)c1c(N)n(Cc2ccccc2)c(=O)[nH]c1=O	72	80	.	.	.	.	/
Cc1nc2ccccn2c1C(=O)CSc1cccc(Cl)c1	.	.	.	.	.	/	/
Cc1ccc(S(=O)(=O)Nc2csc(C)c2C(=O)O)cc1	.	61	.	.	.	.	/
O=C(C[C@@H]1C[C@@H]2c3cc(NC(=O)Nc4ccccc4)ccc3O[C@@H]2[C@@H](CO)O1)NC1CCCC1	/	.	.	.	.	/	/
CCOc1c(O)ccc(/C=C2\SC(=S)NC2=O)c1[N+](=O)[O-]	53	61	.	.	.	.	.
O=C(C[C@H]1CC[C@@H](NC(=O)C2CC2)[C@@H](CO)O1)Nc1nccs1	/	.	.	.	.	/	/
O=C(C[C@H]1CC[C@H](NC(=O)c2ccccn2)[C@H](CO)O1)NCc1cc(F)cc(F)c1	/	.	.	.	.	/	/
CO[C@H]1CC[C@H]2CCN(C)C(=O)[C@@H](C)N(C)C(=O)c3cc(C#N)ccc3OC[C@H]1O2	/	.	.	.	.	/	/
CCc1ccc(Nc2n[n+](-c3ccccc3)c(-c3c(Cl)cccc3Cl)s2)cc1	/	/	.	.	/	/	/
COc1ccc(-c2c[n+](CC(=O)c3cccs3)c3n2CCC3)cc1	.	.	.	.	.	/	/
Oc1cc2c(cc1O)[C@H]1c3ccc(O)c(O)c3OC[C@@]1(O)C2	109	37	.	.	?	.	4µM
O=C(Nc1ccc(S(=O)(=O)Nc2cnc3ccccc3n2)cc1)c1ccc(Cl)c([N+](=O)[O-])c1	.	62	.	.	.	.	/
O=c1c(O)cccc2cc(O)c(O)c(O)c12	128	98	.	.	.	.	1.6µM
COc1cc(N(C(C)=O)c2ccc(O)c(C(=O)O)c2)c2ncccc2c1	86	44	.	.	.	.	.
Cc1cc(C=O)c(C)n1-c1cc(C(=O)O)cc(C(=O)O)c1	84	41	.	.	.	.	.
O=c1cc2c(=O)oc3cc(O)c(O)oc3c2c(O)c1O	/	95	.	.	.	.	/
C/C(CC(=O)N1CCCC1)=N\NC(=O)c1cc2ccccc2cc1O	70	39	.	.	.	.	/
COc1ccc(C(=O)Nc2ccc3c(c2)OC[C@H](C)NC[C@H](C)[C@@H](OC)CN(C)C3=O)cc1	/	.	.	.	.	/	/
COc1ccccc1CNC(=O)C[C@H]1CC[C@@H]2[C@H](COC[C@@H](O)CN2C(=O)Nc2ccccc2)O1	/	.	.	.	.	/	/
COc1ccc(S(=O)(=O)Nc2ccc3c(c2)CC(=O)N([C@@H](C)CO)C[C@H](C)[C@@H](CN(C)C(=O)Nc2ccc(C(F)(F)F)cc2)O3)cc1	/	.	.	.	.	/	/
O=C(COC(=O)c1ccc([N+](=O)[O-])s1)Nc1ccccc1	69	/	/	/	/	.	.
